High-throughput results as filed in PubChem BioAssay.
A549 tox: A549 cytotoxicity, counter-screen for Nrf2 inhibitors. AID 504648. A549 ARE-Fluc cells, CellTiter-Fluor viability, 18-24 h. hit rate 0.16% among 390,000. Potency, µM (highest dose often 46 µM), most hits filed as inhibitors
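A549 ARE_Fluc cells in 5% FBS OPTI-MEM were exposed to compounds in concentration-response for 18-24 h at 37 deg C. Viability was read by CellTiter-Fluor fluorescence (Ex 405/Em 525) after 30 min, before the luciferase read.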
mIDH1 inhibitor: human IDH1 R132H inhibition | O75874 | IDH1-R132H enzyme, NADPH consumption, diaphorase/resazurin fluorescence | Potency, µM (series often up to 76.6 µM), most hits filed as inhibitors | hit rate 0.093% among 390,000 | AID 602179; note: nearly all actives have a fitted effect of over 65% in size
Target sequence (O75874 whole entry R132H, stated change not applied): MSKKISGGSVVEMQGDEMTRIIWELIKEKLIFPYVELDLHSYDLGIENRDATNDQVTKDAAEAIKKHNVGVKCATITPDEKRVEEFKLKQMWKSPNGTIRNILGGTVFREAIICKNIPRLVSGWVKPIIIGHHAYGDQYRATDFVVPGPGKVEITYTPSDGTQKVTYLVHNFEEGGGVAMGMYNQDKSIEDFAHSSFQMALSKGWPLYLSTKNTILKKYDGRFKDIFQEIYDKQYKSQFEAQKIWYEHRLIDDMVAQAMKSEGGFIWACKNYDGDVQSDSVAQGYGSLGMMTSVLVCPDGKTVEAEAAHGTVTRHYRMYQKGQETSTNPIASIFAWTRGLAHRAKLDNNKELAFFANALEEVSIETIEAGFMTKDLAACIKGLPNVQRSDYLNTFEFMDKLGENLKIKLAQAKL
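IDH1-R132H (0.5 ug/mL dispensed) in pH 7.5 Tris buffer was preincubated 30 min with compound, then given a substrate mix of 0.016 mM NADPH and 2 mM alpha-KG for 80 min at room temperature; remaining NADPH was read by diaphorase/resazurin fluorescence.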
Nrf2 activator: Nrf2 pathway activation; hit rate 0.31% among 410,000; Potency, µM (doses to about 46.1 µM), usual class: activators; AID 624171; AREc32 ARE-luciferase reporter (MCF7-derived line), luminescence, 24 h; note: nearly all actives have a fitted effect of over 65% in size
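ARE-driven firefly luciferase activity in AREc32 cells measured after a 24 hr compound exposure at 37 deg C, using Steady-Glo reagent and a 30 min room-temperature hold.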
ALOX12 inh: ALOX12 (human) lipoxygenase inhibition | purified 12hLO, xylenol orange hydroperoxide absorbance | AID 1671190 | hit rate 1.1% among 580,000 | P18054 | Potency, µM (highest dose often 108 µM), hits mostly inhibitors
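Purified human 12hLO at 150 nM in 25 mM Hepes, 0.01% Triton X-100, pH 7.0, preincubated 15 min at room temperature with compound. Reaction started with 40 uM arachidonic acid, 30 min at room temperature. Hydroperoxide measured by Fe-xylenol orange, 573/405 nm absorbance ratio.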
LDHA block: blocks human lactate dehydrogenase A. P00338. purified LDHA, NADH/diaphorase-resazurin fluorescence; hits give low values. activity change, % (values are at about 110 or 230 µM). hit rate 0.15% among 480,000; in the data active = activity change below about -30%; inconclusive = mostly about -25% to -30%
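Resorufin fluorescence (ex540/em590), read at 0 and 20 min after diaphorase/resazurin addition, reports the NADH left after a 5 min room-temperature reaction of 2 nM human LDH5 with 0.06 mM NADH and 0.2 mM pyruvate.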
Nrf2 block: Nrf2 pathway inhibition; A549 ARE-Fluc reporter, luciferase luminescence, 18-24 h; Potency, µM (top dose mostly 46 µM), usual class: inhibitors; hit rate 2.1% among 360,000; AID 504444; note: nearly all actives have a fitted effect of over 60% in size
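Two sequential reads on A549 ARE_Fluc cells exposed to compound for 18-24 h: a CellTiter-Fluor fluorescence read for viability, then a luciferase luminescence read for Nrf2/ARE activity.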
Numbers stand for hits; n = inactive; u = inconclusive; x = not tested or not shown; ! = not confirmed by another sample; [ ] = remark or other dose. The list is not random: actives were taken first. Their share in the collection is about 2.7%. Unless noted, calls come from the whole dose curve; as a rule, active = well fitted curve in the direction sought with a large enough effect; inconclusive = small, poorly fitted or top-dose-only effect, or another doubt; inactive = no such curve, though single readings can be large; an effect the other way counts as inactive or inconclusive.

SMILES | A549 tox | mIDH1 inhibitor | Nrf2 activator | ALOX12 inh | LDHA block | Nrf2 block
CCOC(=O)N1CCN(C(=O)c2ccc(SC)cc2OC)CC1 | n | n | n | n | n | 11.6µM
Cc1ccc(N2CC(C(=O)Nc3c(NC4CCCC4)c4ccccc4oc3=O)CC2=O)cc1 (centres undefined) | x | x | x | n | n | x
CCCCOc1ccc(/C=C(/C#N)c2nc3ccccc3[nH]2)cc1 | x | x | x | n | n | x
COCc1nnc(NC(=O)C2CC(=O)N(CCc3c[nH]c4ccc(C)cc34)C2)s1 (centres undefined) | x | x | x | u | n | x
Cc1ccc(S(=O)(=O)N2[C@@H](c3ccc(C(C)(C)C)cc3)C(C(=O)O)=CC[C@H]2c2ccc(Cl)c(Cl)c2)cc1 | n | n | n | 35µM | n | n
Cc1csc2ncnc(NCCc3ccccn3)c12 | n | n | n | n | n | n
CCc1ccc(Nc2n[n+](-c3ccccc3)c(-c3c(Cl)cccc3Cl)s2)cc1 | u | u | n | u | n | u
Cc1cccc(-n2ncc(C(=O)Nc3ccc4c(c3)OCO4)c2C2CCN(C(=O)OC(C)(C)C)CC2)c1 | n | n | n | n | n | n
O=c1cc(C(Cl)(Cl)Cl)oc2c1ccc1ccccc12 | u | n | 12.6µM | n | n | 20.6µM
CCCn1c(CC)nc([N+](=O)[O-])c1S(=O)(=O)c1ccccc1 | u | n | n | n | n | 20.6µM
CS(=O)(=O)c1ccc(C(=O)Nc2cc(S(C)(=O)=O)ccc2Cl)cc1 | n | n | n | n | n | n
Fc1ccc2c(c1)/C(=N/Nc1ccccn1)CCS2 | n | n | 11µM | n | n | n
Cc1cc(C)c(NC(=S)NC(NC(=O)c2ccccc2)C(Cl)(Cl)Cl)c(C)c1 (centres undefined) | n | n | n | n | n | u
COc1cc(SC)ccc1C(=O)N1CCN(Cc2ccc3c(c2)OCO3)CC1 | n | n | n | n | n | 14.6µM
O=S(=O)(/N=C(/NC(=S)Nc1ccccc1)c1ccccc1)c1ccc(Cl)cc1 | n | n | n | 40µM | n | u
CC1CCC/C=C/C(=O)c2c(O)cc(O)cc2CC(=O)O1 (centres undefined) | 13µM | n | n | n | n | 5.8µM
Cc1cc(O)c(C(=O)/C=C/c2ccc(Cl)cc2)c(=O)o1 | n | n | u | n | n | n
O[C@H]1C[C@H](c2ccc(Cl)cc2)N(Cc2cccs2)C[C@@H]1n1cc(-c2ccc(F)cc2)nn1 | x | n | n | 35.5µM | n | x
CSc1ccc(C(=O)C2CCCN(S(=O)(=O)c3c(C)noc3C)C2)cc1 (centres undefined) | n | n | n | n | n | 13µM
NS(=O)(=O)c1ccc(N/N=C/c2ccc(Cl)c([N+](=O)[O-])c2)c([N+](=O)[O-])c1 | x | x | x | n | n | x
COc1ccc(CNc2ncnc3cc(Cl)ccc23)cc1OC | n | n | n | n | n | 16µM
CN1c2cc(C(=O)Nc3ccc(Br)cc3)ccc2C(=O)N2CCCCC21 (centres undefined) | x | x | x | n | x | x
O=C(NN1C(=O)C2C(c3ccccc3)C=CC(c3ccccc3)C2C1=O)c1ccccc1 (centres undefined) | n | n | n | n | n | n
CCCCCCCCC(=O)c1c(OC)oc(C=O)cc1=O | x | n | n | 7.1µM | n | x
Nc1nc(Nc2ccccc2)nc(NCc2ccccc2)c1[N+](=O)[O-] | u | n | n | n | n | 23.1µM
SMILES | A549 tox | mIDH1 inhibitor | Nrf2 activator | ALOX12 inh | LDHA block | Nrf2 block
COc1ccc(-c2nnc(C[C@@H]3C[C@@H](C(C)C)[C@H](CN(C)CCc4ccccn4)C=C3C)o2)cc1 | x | x | x | n | x | x
COc1ccc(S(=O)(=O)N2CCCC2CNC(=O)C(=O)Nc2ccc(C)cc2)cc1 (centres undefined) | n | n | n | n | n | u
CN1CCN(c2oc(/C=C/c3cccs3)nc2C#N)CC1 | x | x | x | n | n | x
CCOc1ccccc1OCc1nn2c(C3COc4ccccc4O3)nnc2s1 (centres undefined) | x | x | x | 7.1µM | n | x
Cc1ccc2nc(C)cc(C(=O)OC(C)C(=O)NCC(C)C)c2c1 (centres undefined) | x | x | x | n | -30.4 | x
CCCCNC(=O)c1cccc(NC(=O)Nc2ccccc2)c1 | x | x | x | n | n | x
COc1ccc2oc3cc(C)[n+]([O-])c(-c4ccc(C)cc4)c3c2c1 | u | n | n | n | n | 25.9µM
CC(C)CC(COCc1ccc(C(F)(F)F)cc1)N1CCN(C(=O)c2ccc(C(F)(F)F)cc2)CCC1=O (centres undefined) | u | n | n | n | n | 23µM
COc1ccc2ccccc2c1C1CC(=O)N2CN(C3CCCCC3)CSC2=C1C#N (centres undefined) | n | n | n | 18µM | n | n
O=C(/C=C/c1c(F)cccc1F)c1cc2ccccc2o1 | x | x | x | u | n | x
Cc1cc(C)cc(NC(=O)CSc2nc(N)c(NC(=O)c3cccs3)c(=O)[nH]2)c1 | n | n | n | u | -32 | n
CC(=O)Nc1ccc(C(=O)c2ccccc2)cc1 | n | n | n | n | n | x
CC1=NN(c2nc(-c3ccc(Cl)cc3)cs2)C(=O)C1 | n | n | n | 5.6µM | n | n
NNc1c(F)c(F)c(Br)c(F)c1F | x | x | x | 13µM | n | x
Cc1ccc(C(=O)C=CC=Cc2ccccc2)cc1 | x | n | n | n | n | x
Cc1c(C(=O)NC(C)c2ccccc2)[nH]c2c1C(=O)CCC2 (centres undefined) | x | x | x | n | n | x
O=C(Nc1cccnc1)c1cc(Br)c(Br)s1 | n | n | n | 20µM | n | n
COc1ccc(C2=NCC(CSc3nnc(-c4ccc5c(c4)OCO5)o3)S2)cc1 (centres undefined) | u | n | n | n | n | u
Cc1csc(/C(C#N)=C\C2=Cc3cc(Cl)ccc3OC2)n1 | x | x | x | 50.1µM | n | x
COc1cc(C(=O)Nc2ccc3oc(-c4cccnc4)nc3c2)cc(OC)c1OC | n | n | n | n | n | u
Nc1c(Cl)cc(N=Cc2ccc(Cl)cc2Cl)cc1Cl | x | x | x | n | n | x
O=S(=O)(Nc1cccc2ccccc12)c1cccc2ccccc12 | n | x | x | x | n | 18.4µM
NC(=O)c1ccsc1NC(=O)CSc1ccc2c(c1)CCC2 | x | x | x | u | n | x
O=C(NC(=S)Nc1ccccc1C(=O)O)c1cncc(Br)c1 | n | n | n | n | n | n
CN(C)c1ccc(/C=N/Nc2ccc(F)cc2F)cc1 | x | x | x | u | n | x
SMILES | A549 tox | mIDH1 inhibitor | Nrf2 activator | ALOX12 inh | LDHA block | Nrf2 block
Cc1nn2c(-c3ccccc3)nnc2c2ccccc12 | n | n | 3.98µM | n | n | u
O=S1(=O)C=C(N2CCOCC2)c2ccccc21 | n | n | 13µM | n | n | n
Cc1ccc(S(=O)(=O)N2CCCCC2)cc1NC(=O)c1cc(=O)c2ccccc2o1 | x | x | x | n | n | x
Cc1cccc(OCCCCc2c(C)n[nH]c2C)c1 | n | n | n | u | n | x
Cc1nsc(N)c1C(=O)OCc1csc(-c2ccccc2)n1 | x | x | x | 25µM | n | x
Cc1cccc[n+]1CC(=O)N1c2ccccc2Sc2ccccc21 | n | n | n | n | n | n
